Test [1] can be described thus: ATG_GLI_CIS: Attagene CIS-FACTORIAL HepG2 Assay for human Zinc Finger Protein GLI1 (AID 2282945). The conditions noted are these: HepG2, Attagene cis-factorial reporter mRNA, GLI element; actives raise or lower the signal. In short, it runs like this:
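Bidirectional curve fits relative to DMSO, using reporter mRNA levels from RT-PCR plus capillary electrophoresis. Cells were HepG2 transiently carrying cis-regulated reporter constructs, harvested 24 h after dosing.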

Test [2] has as its target Bile acid receptor (Homo sapiens) (UniProt Q96RI1). The test is described as follows: ATG_IR1_CIS: Attagene CIS-FACTORIAL HepG2 Assay for human Nuclear Receptor Subfamily 1 Group H Member 4 (NR1H4), IR1 submotif (AID 2282946). The conditions noted are these: IR1 reporter transcription, actives raise or lower the signal. In short, it runs like this: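 HepG2 cells transiently transfected with multiplexed cis-element reporter units read endogenous transcription factor activity. After 24 h compound exposure, reporter mRNA was quantified by RT-PCR, fluorescent labelling, HpaI digestion and capillary electrophoresis; bidirectional fitting versus DMSO baseline.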

The nature of test [3]: ATG_GRE_CIS: Attagene CIS-FACTORIAL HepG2 Assay for human Glucocorticoid Response Elements (GRE) (AID 2282947). The conditions noted are these: HepG2 GRE cis-reporter, Attagene multiplex mRNA; actives raise or lower the signal. In short, it runs like this: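 Multiplexed cis-reporter mRNA induction, HepG2, 24 h post-dose. RT-PCR, FAM-labelled, HpaI-digested amplicons by CE. Bidirectional fit vs DMSO.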

The nature of test [4]: ATG_ISRE_CIS: Attagene CIS-FACTORIAL HepG2 Assay for human Interferon Regulatory Factor 1 (IRF1) binding to an Interferon-Stimulated Response Element (ISRE) (AID 2282948). The conditions noted are these: HepG2 ISRE cis-reporter (Attagene), mRNA transcription readout; actives raise or lower the signal. In short, it runs like this:
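Endogenous transcription factor activity read as reporter transcript abundance via RT-PCR and capillary electrophoresis. HepG2 cells transiently transfected, 24 h chemical exposure. Gain or loss fitted against DMSO baseline.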

Test [5] is described as follows: ATG_M_32_CIS: Attagene CIS-FACTORIAL HepG2 Assay for M32 Transcription Factor (Internal Marker) (AID 2282949).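 Further: background control marker of the multiplexed CIS panel rather than a real target.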 The conditions noted are these: HepG2 Attagene cis-factorial M32 reporter, mRNA; actives raise or lower the signal. In short, it runs like this:
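Using DMSO as baseline, bidirectional curve fits were applied to reporter mRNA signals. These came from transiently transfected HepG2 cells exposed for 24 h, with RNA analysed by RT-PCR, FAM primer extension, HpaI digestion and CE.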

Test [6] is described as follows: ATG_M_06_CIS: Attagene CIS-FACTORIAL HepG2 Assay for M06 Transcription Factor (Internal Marker) (AID 2282950). The conditions noted are these: HepG2 Attagene CIS-FACTORIAL M06 internal marker reporter; actives raise or lower the signal. An outline of the steps:
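One of many multiplexed endpoints: HepG2 reporter mRNA after 24 h dosing, detected by RT-PCR and capillary electrophoresis fluorescence; gain or loss of signal analysed against DMSO.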

Test [7] deals with Hypoxia-inducible factor 1-alpha (Homo sapiens) (UniProt Q16665). The test is described as follows: ATG_HIF1a_CIS: Attagene CIS-FACTORIAL HepG2 Assay for human Hypoxia Inducible Factor 1 (HIF1A) (AID 2282951). The conditions noted are these: HepG2 Attagene cis-factorial HIF1a reporter transcription; actives raise or lower the signal. In short, it runs like this:
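After 24 h chemical exposure of reporter-transfected HepG2 cells, reporter cDNA was PCR-amplified, labelled by 6-FAM primer extension (2 min 95 C, 20 s 68 C, 10 min 72 C), HpaI-cut (2 h, 37 C) and analysed by CE.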

Test [8] deals with Hepatocyte nuclear factor 6 (Homo sapiens) (UniProt Q9UBC0). The test is described as follows: ATG_HNF6_CIS: Attagene CIS-FACTORIAL HepG2 Assay for human Hepatocyte Nuclear Factor 6 (HNF6) (AID 2282952). The conditions noted are these: HepG2 Attagene cis-factorial HNF6 reporter transcription; actives raise or lower the signal. In short, it runs like this:
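Using cis-element reporters in HepG2 liver cells, the assay tracks endogenous factor-driven transcription 24 h post-dosing. Signal comes from 6-FAM-labelled, HpaI-digested RT-PCR fragments, with gain or loss scored against DMSO.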

For test [9], the target named is Heat shock factor protein 1 (Homo sapiens) (UniProt Q00613). Description: ATG_HSE_CIS: Attagene CIS-FACTORIAL HepG2 Assay for human Heat Shock Transcription Factor 1 (HSE) (AID 2282953). The conditions noted are these: HepG2 HSE cis-reporter, Attagene RNA transcription; actives raise or lower the signal. An outline of the steps: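 Using HepG2 with transfected cis-driven reporter constructs, compound effects on endogenous factor activity are scored as reporter mRNA change at 24 h. Detection: RT-PCR, HpaI digestion, capillary electrophoresis; bidirectional fitting to DMSO.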
Sequence of Heat shock factor protein 1 (Homo sapiens) (Q00613 whole entry, looked up): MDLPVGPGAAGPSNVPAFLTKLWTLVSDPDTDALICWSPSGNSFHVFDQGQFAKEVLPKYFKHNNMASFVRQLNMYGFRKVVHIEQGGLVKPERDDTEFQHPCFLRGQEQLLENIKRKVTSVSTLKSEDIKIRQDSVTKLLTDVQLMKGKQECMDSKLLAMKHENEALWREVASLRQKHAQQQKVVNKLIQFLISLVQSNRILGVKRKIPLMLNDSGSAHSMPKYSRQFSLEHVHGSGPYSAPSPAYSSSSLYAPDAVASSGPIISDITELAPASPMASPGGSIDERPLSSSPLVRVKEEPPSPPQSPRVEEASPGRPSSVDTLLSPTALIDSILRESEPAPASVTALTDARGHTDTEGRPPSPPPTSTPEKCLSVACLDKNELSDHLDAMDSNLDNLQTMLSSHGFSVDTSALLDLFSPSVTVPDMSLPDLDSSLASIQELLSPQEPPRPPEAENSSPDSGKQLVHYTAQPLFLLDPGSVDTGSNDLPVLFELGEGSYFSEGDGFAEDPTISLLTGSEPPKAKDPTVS

Test [10] in a line: ATG_MRE_CIS: Attagene CIS-FACTORIAL HepG2 Assay for human Metal Responsive Element (MRE) (AID 2282954). The conditions noted are these: HepG2 MRE cis-reporter transcription, Attagene multiplex; actives raise or lower the signal. An outline of the steps: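 Multiplexed cis-reporter assay in human HepG2 liver cells, 24 h incubation with test chemical. Reporter transcripts measured by RT-PCR and capillary electrophoresis; values from bidirectional curve fitting versus DMSO.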

The nature of test [11]: ATG_PBREM_CIS: Attagene CIS-FACTORIAL HepG2 Assay for human Phenobarbital-responsive Enhancer Module (PBREM) (AID 2282955). The conditions noted are these: HepG2 PBREM cis-reporter, Attagene multiplexed transcription; actives raise or lower the signal. An outline of the steps:
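Measures endogenous factor action on a phenobarbital-responsive enhancer module. HepG2 transiently carrying cis reporters, 24 h treatment, mRNA read-out by RT-PCR plus capillary electrophoresis.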

The target in test [12] is Paired box protein Pax-6 (Homo sapiens) (UniProt P26367). Description: ATG_Pax6_CIS: Attagene CIS-FACTORIAL HepG2 Assay for human Paired Box 6 (PAX6) (AID 2282956). The conditions noted are these: HepG2 CIS-FACTORIAL PAX6 reporter transcription, RNA readout; actives raise or lower the signal. An outline of the steps: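 Read-out is reporter transcript level, measured by RT-PCR with fluorescent primer extension and capillary electrophoresis after 24 h dosing of transfected HepG2 cells. Activity in either direction fitted relative to DMSO control.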
Sequence of Paired box protein Pax-6 (Homo sapiens) (P26367 whole entry, looked up): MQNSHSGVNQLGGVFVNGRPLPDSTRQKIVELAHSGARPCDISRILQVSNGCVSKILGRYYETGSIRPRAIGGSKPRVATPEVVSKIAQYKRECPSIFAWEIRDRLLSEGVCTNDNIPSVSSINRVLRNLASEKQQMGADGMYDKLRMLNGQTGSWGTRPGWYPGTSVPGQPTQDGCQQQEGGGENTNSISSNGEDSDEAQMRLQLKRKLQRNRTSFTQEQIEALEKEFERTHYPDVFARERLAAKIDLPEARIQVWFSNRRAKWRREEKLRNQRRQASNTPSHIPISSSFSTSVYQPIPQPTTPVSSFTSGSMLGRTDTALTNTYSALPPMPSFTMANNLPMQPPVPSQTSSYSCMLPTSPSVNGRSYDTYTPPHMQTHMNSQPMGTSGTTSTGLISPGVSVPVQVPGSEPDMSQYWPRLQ

A short description of test [13]: ATG_PXRE_CIS: Attagene CIS-FACTORIAL HepG2 Assay for human Pregnane X Receptor Element (PXRE) (AID 2282957). The conditions noted are these: HepG2 Attagene CIS-FACTORIAL PXRE reporter, mRNA; actives raise or lower the signal. An outline of the steps: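 Using HepG2 transfected with multiple reporter transcription units, endogenous factor-driven transcription was scored as reporter mRNA after 24 h exposure.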

A short description of test [14]: ATG_PPRE_CIS: Attagene CIS-FACTORIAL HepG2 Assay for human Peroxisome Proliferator-activated Response Element (PPRE) (AID 2282958). The conditions noted are these: HepG2 PPRE cis-element reporter, Attagene transcription factor profiling; actives raise or lower the signal. In short, it runs like this:
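PPRE activity in HepG2: transient cis-reporter transfection, 24 h compound incubation, reporter mRNA by RT-PCR and CE fluorescence; gain/loss fitted against DMSO.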

Test [15] in a line: ATG_RORE_CIS: Attagene CIS-FACTORIAL HepG2 Assay for human RAR-related Orphan Receptor Element (RORE) (AID 2282959). The conditions noted are these: HepG2 Attagene cis-factorial RORE reporter, mRNA; actives raise or lower the signal. An outline of the steps: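 A 24-hour exposure of transfected HepG2 hepatoma cells precedes RNA isolation and reporter RT-PCR. Labeled products are digested with HpaI and resolved by capillary electrophoresis, with gain or loss of signal scored relative to DMSO.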

Test [16] can be described thus: ATG_Sox_CIS: Attagene CIS-FACTORIAL HepG2 Assay for human SRY-box transcription factor (SOX) (AID 2282960). The conditions noted are these: HepG2 Attagene cis-factorial SOX reporter, mRNA; actives raise or lower the signal. In short, it runs like this: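 HepG2, cis reporter units, 24 h exposure. Reporter mRNA: RT-PCR → FAM labelling → HpaI → CE fluorescence. Bidirectional fit vs DMSO.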

The target in test [17] is Transcription factor Sp1 (Homo sapiens) (UniProt P08047). Description: ATG_Sp1_CIS: Attagene CIS-FACTORIAL HepG2 Assay for human Specificity Protein 1 (Sp1) (AID 2282961). The conditions noted are these: HepG2 Sp1 cis-reporter transcription, actives raise or lower the signal. An outline of the steps: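 Liver-derived HepG2 cells, cis-element reporter library, 24 h treatment; RNA isolated, cDNA amplified with reporter-specific primers, FAM-labeled fragments sized on capillary analyzer. DMSO baseline, bidirectional curve fit.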
Sequence of Transcription factor Sp1 (Homo sapiens) (P08047 whole entry, looked up, the tested form may be a part): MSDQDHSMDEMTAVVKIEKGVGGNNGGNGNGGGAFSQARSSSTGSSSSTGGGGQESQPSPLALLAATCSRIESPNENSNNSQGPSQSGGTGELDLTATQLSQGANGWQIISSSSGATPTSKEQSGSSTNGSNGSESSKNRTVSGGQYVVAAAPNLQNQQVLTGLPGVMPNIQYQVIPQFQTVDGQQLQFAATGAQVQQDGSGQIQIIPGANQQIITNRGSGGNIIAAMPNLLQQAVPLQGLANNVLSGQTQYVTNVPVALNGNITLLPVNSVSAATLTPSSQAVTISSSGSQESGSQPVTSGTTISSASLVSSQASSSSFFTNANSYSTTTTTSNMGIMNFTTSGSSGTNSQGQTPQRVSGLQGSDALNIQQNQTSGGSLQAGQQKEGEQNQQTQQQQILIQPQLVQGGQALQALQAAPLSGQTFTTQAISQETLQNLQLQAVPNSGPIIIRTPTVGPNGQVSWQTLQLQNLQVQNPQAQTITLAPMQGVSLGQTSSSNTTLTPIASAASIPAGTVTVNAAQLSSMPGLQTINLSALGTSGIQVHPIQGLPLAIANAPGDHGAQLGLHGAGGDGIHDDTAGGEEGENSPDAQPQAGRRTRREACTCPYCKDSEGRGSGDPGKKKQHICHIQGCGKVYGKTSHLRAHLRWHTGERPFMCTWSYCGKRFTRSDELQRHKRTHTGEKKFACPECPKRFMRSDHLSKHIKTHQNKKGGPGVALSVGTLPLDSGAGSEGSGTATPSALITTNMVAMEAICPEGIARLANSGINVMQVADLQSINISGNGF

Test [18] in a line: ATG_SREBP_CIS: Attagene CIS-FACTORIAL HepG2 Assay for human Sterol Regulatory Element Binding (SREBP) (AID 2282962). The conditions noted are these: HepG2 Attagene cis-factorial SREBP reporter, mRNA; actives raise or lower the signal. In short, it runs like this:
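Endogenous SREBP activity read as cis-element-driven reporter transcript in transiently transfected HepG2, 24 h post-dosing; quantified via RT-PCR plus capillary electrophoresis of fluorescent fragments. Gain or loss of signal fitted relative to DMSO baseline.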

For test [19], the target named is Signal transducer and activator of transcription 3 (Homo sapiens) (UniProt P40763). Description: ATG_STAT3_CIS: Attagene CIS-FACTORIAL HepG2 Assay for human Signal Transducer and Activator of Transcription 3 (STAT3) (AID 2282963). The conditions noted are these: HepG2, Attagene cis-factorial STAT3 reporter transcription; actives raise or lower the signal. In short, it runs like this: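 Cis-factorial format: endogenous transcription factors in HepG2 drive transfected reporter units. After 24 h treatment, reporter RNA was reverse-transcribed, amplified, FAM-labelled and HpaI-digested before CE analysis; activity scored in both directions against DMSO.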
Sequence of Signal transducer and activator of transcription 3 (Homo sapiens) (P40763 whole entry, looked up): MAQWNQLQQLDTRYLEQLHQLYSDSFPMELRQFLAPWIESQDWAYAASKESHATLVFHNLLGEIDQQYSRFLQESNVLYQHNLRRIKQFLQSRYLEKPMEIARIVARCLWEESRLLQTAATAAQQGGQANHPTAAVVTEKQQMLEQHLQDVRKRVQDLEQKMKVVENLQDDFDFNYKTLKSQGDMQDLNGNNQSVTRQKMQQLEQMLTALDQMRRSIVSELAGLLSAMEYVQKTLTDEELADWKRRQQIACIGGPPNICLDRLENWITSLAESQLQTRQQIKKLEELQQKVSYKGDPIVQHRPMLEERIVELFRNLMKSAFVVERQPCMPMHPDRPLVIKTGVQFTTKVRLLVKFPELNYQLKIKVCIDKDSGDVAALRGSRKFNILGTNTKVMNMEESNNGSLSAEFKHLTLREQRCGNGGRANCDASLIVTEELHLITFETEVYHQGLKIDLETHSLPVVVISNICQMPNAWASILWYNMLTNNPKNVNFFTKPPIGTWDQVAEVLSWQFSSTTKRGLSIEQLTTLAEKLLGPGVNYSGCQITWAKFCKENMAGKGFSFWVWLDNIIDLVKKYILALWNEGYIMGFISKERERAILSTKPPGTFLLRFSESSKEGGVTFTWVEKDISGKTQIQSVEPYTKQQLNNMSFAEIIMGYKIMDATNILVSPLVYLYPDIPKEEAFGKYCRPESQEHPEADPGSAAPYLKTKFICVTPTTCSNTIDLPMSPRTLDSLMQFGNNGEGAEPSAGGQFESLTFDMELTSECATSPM

The nature of test [20]: ATG_TA_CIS: Attagene CIS-FACTORIAL HepG2 Assay for human TA Basal Promoter (AID 2282964). The conditions noted are these: HepG2 Attagene CIS-factorial TA basal promoter reporter; actives raise or lower the signal. In short, it runs like this: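 Transient MRTU transfection of HepG2 preceded 24 h compound exposure. Reporter mRNA levels were then read by RT-PCR with capillary electrophoresis, and this background-control endpoint was fitted bidirectionally to DMSO.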

Among the data in PubChem BioAssay (EPA / NIEHS) are outcome and AC50 values, retold here.

Values joined by “and” are separate entries in the source; they are usually repeats but may differ in a detail not shown here. Identical values can stand only once. Some compounds were tested as several samples or in several runs, with calls that do not always agree. Active and inactive are the calls of the source. How the source made its calls: active means hit-call score of the fitted dose curve at least 0.9, where 1 is the maximum; inactive means score below 0.9.

Broadly, the AC50 is the concentration at which the activity in the assay is half-maximal.

Sequence of Hepatocyte nuclear factor 6 (Homo sapiens) (Q9UBC0 whole entry, looked up, the tested form may be a part): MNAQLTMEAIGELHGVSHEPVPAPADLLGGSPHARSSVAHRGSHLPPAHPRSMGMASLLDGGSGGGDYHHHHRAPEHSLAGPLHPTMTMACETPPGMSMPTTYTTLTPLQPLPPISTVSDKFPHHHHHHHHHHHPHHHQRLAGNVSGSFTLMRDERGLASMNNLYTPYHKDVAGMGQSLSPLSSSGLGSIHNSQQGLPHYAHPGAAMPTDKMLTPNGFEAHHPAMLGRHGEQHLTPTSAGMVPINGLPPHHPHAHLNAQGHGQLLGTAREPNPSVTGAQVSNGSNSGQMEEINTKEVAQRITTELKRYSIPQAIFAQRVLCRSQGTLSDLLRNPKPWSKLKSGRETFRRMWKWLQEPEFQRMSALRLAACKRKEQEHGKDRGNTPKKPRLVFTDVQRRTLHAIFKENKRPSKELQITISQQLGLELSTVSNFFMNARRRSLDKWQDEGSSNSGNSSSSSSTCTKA
Sequence of Bile acid receptor (Homo sapiens) (Q96RI1 whole entry, looked up): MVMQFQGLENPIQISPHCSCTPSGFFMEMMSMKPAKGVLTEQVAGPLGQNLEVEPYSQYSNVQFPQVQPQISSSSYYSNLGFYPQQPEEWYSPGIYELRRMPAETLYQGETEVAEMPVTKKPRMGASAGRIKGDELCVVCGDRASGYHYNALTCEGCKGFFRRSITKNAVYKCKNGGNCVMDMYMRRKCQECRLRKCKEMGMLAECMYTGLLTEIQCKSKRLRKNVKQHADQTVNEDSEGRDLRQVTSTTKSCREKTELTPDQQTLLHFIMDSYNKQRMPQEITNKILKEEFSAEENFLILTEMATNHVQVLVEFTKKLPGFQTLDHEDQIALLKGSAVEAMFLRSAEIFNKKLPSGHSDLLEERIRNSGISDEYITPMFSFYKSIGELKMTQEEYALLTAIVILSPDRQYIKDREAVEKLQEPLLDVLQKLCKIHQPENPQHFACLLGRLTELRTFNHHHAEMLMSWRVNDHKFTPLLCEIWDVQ
Sequence of Hypoxia-inducible factor 1-alpha (Homo sapiens) (Q16665 whole entry, looked up): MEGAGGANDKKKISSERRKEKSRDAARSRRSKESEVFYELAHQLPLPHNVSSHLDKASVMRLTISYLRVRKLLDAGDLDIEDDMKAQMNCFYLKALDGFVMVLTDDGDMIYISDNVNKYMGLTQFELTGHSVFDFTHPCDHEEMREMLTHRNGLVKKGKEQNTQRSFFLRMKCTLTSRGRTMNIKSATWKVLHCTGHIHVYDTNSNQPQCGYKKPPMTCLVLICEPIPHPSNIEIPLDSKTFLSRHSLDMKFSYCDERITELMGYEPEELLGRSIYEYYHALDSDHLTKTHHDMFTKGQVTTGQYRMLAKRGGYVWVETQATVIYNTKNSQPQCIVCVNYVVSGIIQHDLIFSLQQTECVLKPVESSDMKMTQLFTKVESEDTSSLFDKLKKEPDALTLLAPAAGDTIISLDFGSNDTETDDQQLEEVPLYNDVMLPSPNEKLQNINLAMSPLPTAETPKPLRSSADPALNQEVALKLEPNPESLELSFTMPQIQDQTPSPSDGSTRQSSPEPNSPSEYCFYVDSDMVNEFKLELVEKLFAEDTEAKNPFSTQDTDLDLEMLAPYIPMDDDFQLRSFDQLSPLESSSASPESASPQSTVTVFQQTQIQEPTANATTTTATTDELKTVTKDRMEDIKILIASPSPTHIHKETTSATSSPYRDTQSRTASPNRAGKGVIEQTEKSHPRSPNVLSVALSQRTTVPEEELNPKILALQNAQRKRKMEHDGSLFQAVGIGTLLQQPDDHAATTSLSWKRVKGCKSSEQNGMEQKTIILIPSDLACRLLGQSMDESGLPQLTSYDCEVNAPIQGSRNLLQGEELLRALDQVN

For `CCCCCCCCCCCCCC[N+](C)(C)C`, the call in [1], in [2], in [3], in [4], in test [5] and in test [6] was inactive. For the same molecule, the molecule was called inactive in test [7], in test [8], in test [9], in test [10], in [11] and in test [12]. Further, the molecule was classed as inactive in test [13], in [14], in [15], in test [16], in test [17] and in [19]. Moreover, the molecule was classed as inactive in test [20]. In addition, the AC50 is 9.85 µM (active) in [2]; 8.9 µM (active) in [10]; 6.57 µM (active) and 2.76 µM (active) in [18]; 18.1 µM (active) in test [19].
For `O=C(/C=C/c1ccc(O)cc1)CC(=O)/C=C/c1ccc(O)cc1`, the outcome in [1], in test [3], in test [5], in test [6], in test [7] and in test [8] was inactive. Further, the outcome in test [11], in [13], in test [14], in test [17], in [18] and in test [19] was inactive. Also, in [20], the result was inactive. Besides, the AC50 in test [2] is 29 µM (active); in test [4], 8.84 µM (active); in [9], 20.3 µM (active); in [10], 10.8 µM (active); in [12], 14.6 µM (active); in test [15], 2.56 µM (active). In addition, in [16], the AC50 is 25.7 µM (active).
Turning to `NC(=O)N1C(=O)C(C(=O)c2cc(Cl)cs2)c2cc(F)c(Cl)cc21` (stereo unspecified), the call in test [1], in test [2], in test [3], in [4], in [5] and in [8] was inactive. For the same molecule, the molecule was called inactive in test [9], in [12], in [14], in test [16], in test [17] and in test [19]. Further, the molecule was classed as inactive in [20]. Also, the AC50 in [7] is 6.79 µM (active); in test [10] it was 14.9 µM (active); in test [11] it was 11 µM (active); in test [13], 4.07 µM (active); in [15], 13.7 µM (active); in test [18] it was 4.78 µM (active).
On to `Nc1cccc2c(N)cccc12`, for which the call in test [1], in test [2], in test [3], in test [4], in [5] and in test [6] was inactive. Moreover, the result in test [7], in test [8], in [9], in [10], in [11] and in test [12] was inactive. In addition, the molecule was classed as inactive in test [13], in [14], in test [15], in test [16], in [17] and in [18]. In addition, the call in [19] and in [20] was inactive.
Take `N#C[C@@H]1CC(F)(F)CN1C(=O)CNC1CC2CCC(C1)N2c1ncccn1` (stereo partly specified): the call in test [1], in test [2], in test [3], in [4], in test [5] and in test [6] was inactive. In addition, the molecule was classed as inactive in [7], in test [8], in test [9], in test [10], in test [12] and in test [14]. The outcome in test [15], in test [16], in [17], in [18], in test [19] and in [20] was inactive. In test [13], the AC50 was 75.6 µM (active).
